# Measurements: paper PMC5540273 (PLoS ONE, 2017)
# Legend:
# Details in all cases: concentration: 1 μM, replicates: in singlicate; n = 1
# [1] = tested on: T1, RSK4(Kin.Dom.1-N-terminal)
# T1 construct: gene RPS6KA6
# [2] = tested on: T2, RSK4(Kin.Dom.2-C-terminal)
# T2 construct: gene RPS6KA6
# [3] = tested on: S6K1
# [4] = tested on: SBK1
# [5] = tested on: SGK2
# [6] = tested on: SGK3
# [7] = tested on: SGK
# [8] = tested on: SIK2
# [9] = tested on: SIK
# [10] = tested on: SLK
# [11] = tested on: T3, SNARK
# T3 construct: gene NUAK2
# [12] = tested on: SNRK
# [13] = tested on: SRC
# [14] = tested on: SRMS
# [15] = tested on: SRPK1
# [16] = tested on: SRPK2
# [17] = tested on: SRPK3
# [18] = tested on: STK16
# [19] = tested on: STK33
# [20] = tested on: STK35
# 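Note: KINOMEscan kinase panel screen.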
SMILES,%Inh [1],%Inh [2],%Inh [3],%Inh [4],%Inh [5],%Inh [6],%Inh [7],%Inh [8],%Inh [9],%Inh [10],%Inh [11],%Inh [12],%Inh [13],%Inh [14],%Inh [15],%Inh [16],%Inh [17],%Inh [18],%Inh [19],%Inh [20]
Cc1ccc(F)c(C(=O)Nc2cccc(-c3nn4ccccc4c3-c3ccnc(Nc4cccc(F)c4)n3)c2)c1F [GSK361061],0%,13%,0%,100%,4%,2%,11%,29%,68%,94.2%,11%,0%,25%,44%,15%,0%,25%,5%,4%,33%
Cn1cc(-c2ccc3c(c2)CCN3C(=O)Cc2cccc(Cl)c2)c2c(N)ncnc21 [GSK2606590],0%,19%,0%,9%,0%,0%,0%,0%,10%,67%,18%,0%,21%,0%,0%,0%,11%,11%,0%,0%
Cc1ccc(C(=O)Nc2ccc(Nc3ccnc4cc(-c5nccs5)ccc34)cc2O)cc1.Cl [GW494702],0%,0%,11%,6%,0%,0%,11%,5%,4%,30%,10%,0%,60%,89%,12%,31%,13%,0%,9%,0%
Clc1ccc(-c2nn3ncccc3c2-c2ccnc(Nc3ccc4c(c3)OCCO4)n2)cc1 [GW829116],0%,88%,9%,0%,0%,0%,35%,30%,1%,87%,0%,0%,44%,13%,0%,0%,0%,32%,0%,0%
Nc1ncc(-c2cccnc2)c2scc(-c3ccc4c(c3)CCN4C(=O)Cc3ccccc3)c12 [GSK683281],0%,26%,0%,25%,0%,10%,0%,4%,19%,33%,4%,1%,37%,8%,32%,0%,28%,4%,20%,0%
Nc1ncnc2c1nc(-c1ccccc1)n2-c1ccccc1 [SKF-97293],36%,0%,29%,53%,0%,16%,23%,0%,8%,0%,24%,18%,10%,24%,0%,5%,9%,0%,16%,0%
O=C(O)C(F)(F)F.O=C(O)C(F)(F)F.O=c1[nH]ccc2nc(N[C@@H]3CCCNC3)nc(Nc3ccc(S(=O)(=O)N4CCOCC4)cc3)c12 [GSK2177277],99.4%,52%,98.8%,92.7%,96.1%,99.2%,88%,84%,78%,98.4%,99.6%,72%,96.7%,0%,100%,65%,95.2%,99.3%,98.6%,98%
Cn1cc(-c2[nH]c3cc(NC(=O)[C@H](N)C4CCCCC4)cc4c3c2C=NNC4=O)cn1,86%,35%,76%,96.2%,83%,99.1%,95.7%,95.2%,90.8%,14%,97.9%,1%,98.3%,75%,99%,77%,82%,66%,37%,53%
Cc1cccc(NC(=O)Nc2ccc(Oc3ncnc4ccn(C)c34)cc2)c1,0%,0%,0%,0%,0%,0%,0%,7%,10%,0%,0%,0%,0%,0%,11%,0%,0%,0%,0%,0%
COc1cc(Nc2nccc(N3CCC(NC(=O)c4cc5ccccc5s4)C3)n2)cc(OC)c1OC (centres unmarked) [GSK1379760],0%,11%,17%,17%,0%,10%,11%,15%,14%,76%,20%,0%,21%,8%,61%,0%,22%,10%,0%,9%
